# The list is not random: actives were taken first. Their share in the collection is about 5.7%.
# Nrf2 inh: Nrf2 qHTS screen for inhibitors; A549 ARE-Fluc reporter, luciferase luminescence, 18-24 h; Potency, µM (top dose mostly 46 µM), without a hit: top-dose activity change, negative = inhibition, usual class: inhibitors; 360,000 compounds, 2.1% hits; AID 504444, 2011; further: potency means the concentration at half of the fitted maximal effect; nearly all actives have a fitted effect of over 60% in size
#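 Reporter: ARE-Fluc in A549. Exposure: 18-24 h, 37 °C, 5% CO2, 5% FBS OPTI-MEM. Readouts: fluorescent cytotoxicity (CellTiter-Fluor), then luminescent Nrf2 signal after BugLite.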
# A549 tox: Nrf2 qHTS screen for inhibitors: counterscreen for cytotoxicity | A549 ARE-Fluc cells, CellTiter-Fluor viability, 18-24 h | Potency, µM (titrated, usually from 46 µM), inactives show at the highest dose activity change, negative = cytotoxicity, most hits filed as inhibitors | 390,000 compounds, 0.16% hits; further: potency means the concentration at half of the fitted maximal effect
#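 Cytotoxicity counterscreen: CellTiter-Fluor fluorescence was measured in A549 ARE_Fluc cells after 18-24 h of compound exposure in a concentration series. The subsequent BugLite luminescent read reports ARE-luciferase activity.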
# KB-V1 MDR tox: qHTS assay for MDR1-selective chemotherapeutics: Primary screen using the drug-selected MDR subline cells KB-V1 | Potency, µM (titrated, usually from 46.1 µM), usual class: cytotoxic | 400,000 compounds, 3.4% hits | KB-V1 MDR cells viability, CellTiter-Glo, 72 h; further: potency means the concentration at half of the fitted maximal effect; nearly all actives have a fitted effect of over 60% in size
#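 Compound-treated KB-V1 multidrug-resistant cells, 72 h, 37 degrees C; viability by CellTiter-Glo. Fitted qHTS curves give the values.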
# PI4K2A block: qHTS for small molecular inhibitors of PI4K2A; purified PI4K2A, ADP-Glo luminescence, 1 h; stronger effect = lower value; activity change, negative = inhibition, % at 76.9 µM; 420,000 compounds, 0.13% hits; Phosphatidylinositol 4-kinase type 2-alpha (Homo sapiens), Q9BTU6; in the data active means activity change below about -50%; inconclusive means mostly about -30% to -49%;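 further: -100% = wells without enzyme as full effect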
# Target sequence (Q9BTU6 whole entry, looked up): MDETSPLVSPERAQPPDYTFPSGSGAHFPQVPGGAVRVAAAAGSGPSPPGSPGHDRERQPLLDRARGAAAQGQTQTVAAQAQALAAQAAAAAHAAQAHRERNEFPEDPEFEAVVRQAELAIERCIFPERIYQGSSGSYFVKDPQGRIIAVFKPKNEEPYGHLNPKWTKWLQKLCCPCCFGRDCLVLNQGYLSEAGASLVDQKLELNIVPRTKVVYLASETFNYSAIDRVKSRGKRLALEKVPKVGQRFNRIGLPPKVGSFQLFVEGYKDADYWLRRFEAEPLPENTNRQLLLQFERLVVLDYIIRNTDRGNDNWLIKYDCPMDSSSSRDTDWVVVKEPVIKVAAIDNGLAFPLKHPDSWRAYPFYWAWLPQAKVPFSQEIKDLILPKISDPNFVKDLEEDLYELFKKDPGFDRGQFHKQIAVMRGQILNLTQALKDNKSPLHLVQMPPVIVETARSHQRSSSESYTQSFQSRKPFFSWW
#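 PI4K2A activity was measured by ADP-Glo luminescence: enzyme (4 ug/mL stock) and phosphatidylinositol (1.2 mM stock) in Tris pH 7.5/MgCl2/EGTA/Triton X-100 buffer were reacted with ATP (300 microM stock) for one hour at ambient temperature.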
# Giardia killer: Small Molecules that selectively kill Giardia lamblia: qHTS; Giardia lamblia trophozoite viability; activity change, % at 7.66 µM, hits read low; 340,000 compounds, 0.15% hits; in the data active means activity change below about -80%; inconclusive means between about -30% and that limit;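 further: parasites exposed to compound for two days anaerobically before the ATP read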
#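 Killing of trophozoites was scored by loss of ATP luminescence after a 48 hrs anaerobic exposure to compounds at 37 deg C, using 100 cells per well.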
# KB-3-1 cytotox: qHTS assay for MDR1-selective chemotherapeutics: Primary screen using the parental adenocarcinoma cell KB-3-1. KB-3-1 viability, CellTiter-Glo ATP luminescence, 72 h. Potency, µM (titrated, usually from 46.1 µM), actives largely listed as cytotoxic. 400,000 compounds, 1.4% hits. AID 1347075, 2019; further: potency means the concentration at half of the fitted maximal effect; nearly all actives have a fitted effect of over 60% in size
#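 Cells are dispensed, compounds pinned in, plates held at 37 °C for 72 h, then CellTiter-Glo is added and luminescence read after 10 minutes. Cell line: parental KB-3-1 in phenol-red-free DMEM, 10% FBS.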
# An asterisk follows results filed as active; i = inactive; ? = inconclusive; / = no result shown. Unless noted, the call rests on the fitted dose curve; in most records, active means well fitted curve in the direction sought with a large enough effect; inconclusive means small, poorly fitted or top-dose-only effect, or another doubt; inactive means no such curve, though single readings can be large; an effect the other way counts as inactive or inconclusive. Unless noted, on the % scale 0 is the no-effect control and ±100 the full control effect.
SMILES,Nrf2 inh,A549 tox,KB-V1 MDR tox,PI4K2A block,Giardia killer,KB-3-1 cytotox
c1ccc(-c2csc(=Nc3cccnc3)n2CC2CCCO2)cc1 (centres undefined),-16.0%,-1.5%,?,0.9,-0.4,i
CCOC(=O)N1CCN(c2ccc(C(=O)c3cccc(F)c3)cc2)CC1,?,-24.4%,?,-1.1,-6.0,i
COc1ccc(CN2CN3Cc4cc(F)ccc4C3CS2(=O)=O)cc1 (centres undefined),/,/,/,-1.1,/,/
O=C(c1ccc(S(=O)(=O)N2CCOCC2)cc1)N1CCN(c2cccc(Cl)c2)CC1,9.3%,-4.5%,14.6µM*,9.0,9.9,i
Cc1cccc(-c2cccc3c4c([nH]c23)[C@@H]2C[C@H](N(C)C(=O)c3ccccc3F)[C@H]([C@H](C)O)CN2CC4)c1,/,/,/,-3.0,/,/
CCOc1ccc(CCNC(=O)Cn2cccc2C(=O)c2ccccc2C)cc1OCC,-10.4%,-9.1%,4.61µM*,2.0,-0.1,i
CCn1c(COc2ccc(=O)n(-c3ccccc3)n2)nnc1SCc1cccc(OC)c1,-0.5%,-12.7%,16.4µM*,-6.8,12.6,i
Cc1ccc2c(C(=O)CCl)c(C)[nH]c2c1,0.7%,-0.7%,?,-16.9,?,13µM*
COc1ccccc1OC(C)C(=O)N1CCC(c2nc3ccccc3s2)CC1 (centres undefined),-14.7%,-4.3%,?,-6.5,/,14.6µM*
COc1ccc(C(=O)NCCn2cc(SCc3cc(C)ccc3C)c3ccccc32)cc1,18.4µM*,?,?,-3.3,/,?
CN1C(=O)C[C@@](C#N)(C(=O)NCCc2ccccc2)[C@H]1c1ccccc1,/,/,/,-4.6,/,/
Cc1cc2nn(-c3cccc4ccccc34)nc2cc1NC(=O)c1cccs1,?,-22.9%,16.4µM*,-2.0,21.0,i
O=C1c2cccnc2C(=O)N1c1nc(-c2ccccc2)cs1,/,/,i,/,/,i
CC(C)C(=O)N1CCN(c2ccc([N+](=O)[O-])c(NC(C)c3ccccc3)c2)CC1 (centres undefined),?,?,i,3.2,-3.5,i
COc1ccc2c(C)cc(SCC(=O)NC3CCCC3)nc2c1,-8.2%,15.5%,i,2.3,27.0,i
COc1ccc(C(=O)NCCc2c[nH]c3ccccc23)cc1S(=O)(=O)N1CCCCC1C (centres undefined),-17.2%,-12.5%,i,-0.9,-17.9,i
CC1(C)CC(=O)c2cc(C(=O)Nc3cccc4ccccc34)c(=O)[nH]c2C1,/,/,i,/,/,i
O=C(Nc1ccc(C2CC2(Cl)Cl)cc1)c1ccccc1Br (centres undefined),6.9%,4.4%,18.4µM*,-4.4,8.1,i
N#Cc1c(NC(=O)c2cnccn2)sc2c1CCCC2,?,-7.3%,16.4µM*,-7.2,-2.2,?
CSc1nc(-c2ccc(C)cc2)[nH]c1S(=O)(=O)c1ccccc1,18.4µM*,-10.5%,i,-11.9,14.7,i
CN(CCCOC(=O)CC1C=CCC1)C1CN(Cc2cn(Cc3ccccc3Cl)nn2)S(=O)(=O)C1 (centres undefined),/,/,/,-3.0,/,/
COc1ccc(CNC(=O)c2csc(Cc3ccc(OC)cc3)n2)cc1,/,-1.7%,i,0.6,24.3,?
C=C1C=C(C(F)F)n2ncc(C(=O)NCc3ccc(OC)cc3)c2N1,/,/,i,/,/,i
COC(=O)[C@]12C[C@H](CC(=O)NCc3ccc(C)o3)C(=O)N(Cc3ccco3)C1=C[C@H](C(C)(C)C)O[C@@H]2C,/,/,/,-1.5,/,/
COc1ccc(C(=O)C(/C=N/O)=N/Nc2ccc(F)cc2)cc1,-25.5%,-6.7%,i,-1.9,11.0,i
COc1ccc(C2=NOC(C(=O)N3CCCc4ccccc43)C2)cc1 (centres undefined),/,4.8%,13µM*,2.3,9.3,i
Cc1cc2sc3ccccc3c(=O)c2c(C)c1O,6.8%,-2.9%,18.4µM*,2.9,7.6,?

# Screening data deposited in PubChem BioAssay by National Center for Advancing Translational Sciences (NCATS).
